# APP 5UTR inh – APP translation inhibition; AID 1285; SH-SY5Y APP 5'UTR-luciferase reporter, luminescence; 0.82% of 190,000 active; inhibition, % at 2 µM;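 active = inhibition above a set limit, derived from the sample mean plus 3 SD, cut at about 45% in these data; inconclusive = one replicate passes the limit while the other fails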
# BaF3 tox – counter-screen for JAK2V617F inhibitors: parental Ba/F3 viability inhibitors; CellTiter-Glo ATP luminescence; inhibition, % at 5.6 µM; 1.1% of 220,000 active;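 active = inhibition above a per-campaign cutoff, the mean inhibition of all tested compounds plus 3 SD, cut at about 27% in these data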;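 also: 0% = DMSO wells and 100% = JAK Inhibitor I control wells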
# aSyn UTR inh – MLPCN primary screen, SNCA 5' untranslated region; alpha-synuclein 5'UTR reporter, inhibitor activity; inhibition, % (tested at 7.5 µM); 0.82% of 300,000 active; AID 1813; in the data active = inhibition above about 60%; inconclusive = no clear call, values can overlap the other calls;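 also: H4 neuroglioblastoma cells stably carrying SNCA 5'UTR luciferase fusion; 0% = DMSO wells and 100% = positive control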
# IEC-6 tox-1 – kills IEC-6 intestinal cells in KLF5 counter-screen | IEC-6 cytotoxicity, luminescence viability | inhibition, % at 5 µM | 0.78% of 290,000 active;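 also: 0% = plate median of test compound wells and 100% = cytotoxic reference compound wells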
# Ba/F3 V617F tox – reduce viability of Ba/F3 cells dependent on JAK2V617F; Ba/F3 EpoR-JAK2V617F viability, ATP luminescence; inhibition, % at 5.6 µM; 1.1% of 220,000 active;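 active = inhibition above the campaign mean plus 3 SD over all tested compounds, cut at about 24% in these data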;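 also: cytokine-independent growth of Ba/F3 cells driven by EpoR plus mutant JAK2; 0% = DMSO-treated cells and 100% = JAK inhibitor I control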
# KLF5 inhibitor – suppresses KLF5 promoter-driven expression; DLD-1 KLF5 promoter-luciferase reporter, luminescence; 0.23% of 290,000 active; inhibition, % at 5 µM;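 active = inhibition above a per-plate limit of that plate's mean compound inhibition plus 3 SD, cut at about 60% in these data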;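 also: 0% = DMSO wells and 100% = LY294002 at 200 µM; higher means less KLF5 promoter-driven luciferase light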
# KLF5 inh confirm – KLF5 inhibition, confirmation assay | shares compounds with KLF5 inhibitor | DLD-1 KLF5 promoter firefly luciferase reporter, luminescence | inhibition, % at 4 µM | 79% of 610 active | AID 1834;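 active = inhibition above a set limit taken from the earlier primary screen, cut at about 63% in these data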;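 also: 0% = DMSO wells and 100% = LY294002 at 200 µM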
# IEC-6 tox-2 – kills rat IEC-6 cells in KLF5 counter-screen | shares compounds with KLF5 inhibitor | IEC-6 rat intestinal cells, viability luminescence | inhibition, % at 4 µM | 56% of 610 active; in the data active = inhibition above about 23%;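 also: cells exposed to compounds for 48 hours before viability read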
# IEC-6 tox confirm – confirmation of cytotoxic compounds in rat IEC-6 intestinal epithelial cells. shares compounds with IEC-6 tox-1. IEC-6 rat intestinal epithelial viability, luminescence. inhibition, % at 5 µM. 63% of 1,900 active;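 also: 0% = vehicle and 100% = reference cytotoxic drug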
# * = called active by the depositor; u = inconclusive; x = no result shown. This is a sample that favours compounds with a hit; in the whole collection about 2.2% have one here. Rule as the data show it, unless noted: active = inhibition above about 22%; inactive = the rest.
SMILES,APP 5UTR inh,BaF3 tox,aSyn UTR inh,IEC-6 tox-1,Ba/F3 V617F tox,KLF5 inhibitor,KLF5 inh confirm,IEC-6 tox-2,IEC-6 tox confirm
Cc1ccc(C)c(OCCOCCN2CCOCC2)c1,-4,3,-12,-4,-1,-2,x,x,x
COc1cccc(/C=N/Nc2ccnc(=O)[nH]2)c1O,x,x,19,97*,x,81*,11,8,24*
COc1ccc(S(=O)(=O)NCc2ccccn2)cc1NC(=O)c1ccccc1F,x,x,52,76*,x,64*,81*,53*,52*
COc1cccc(Cn2c(NCc3cccnc3)nc3c2c(=O)n(C)c(=O)n3C)c1,33,90*,71*,88*,91*,84*,97*,70*,81*
COc1ccc(-c2noc(=O)n2Cc2ccccc2F)cc1,x,x,5,-2,x,-14,x,x,x
COc1cc(/C=N/NC(=O)Cn2cnc3c2c(=O)n(C)c(=O)n3C)ccc1O,x,0,9,-6,0,-33,x,x,x
COc1ccccc1/C=N/NC(=O)C(NC(=O)c1ccccc1)=C(C)C,-4,1,-13,-4,-3,-4,x,x,x
CCN=C1Cn2c(nc3scc(-c4ccccc4)c3c2=O)CN1CC,-5,1,x,2,-2,-6,x,x,x
COc1cccc(C(NC(C)=O)c2ccc3cccnc3c2O)c1 (configuration not stated),x,x,72*,99*,x,91*,97*,81*,75*
CCN(CC)c1ccc(NC(=O)c2cc(OC)cc(OC)c2)c(C)c1,92*,78*,-23,78*,78*,75*,79*,60*,60*
CCCCCC[N+](C)(C)CCSSCC[N+](C)(C)CCCCCC,x,4,-10,-4,-5,-25,x,x,x
CCOC(=O)c1[nH]c(C)c(C(=O)N2CCc3ccccc32)c1C,96*,85*,90*,92*,81*,77*,80*,62*,55*
CCCCc1nnc2c(N(C)S(=O)(=O)c3ccc(C)cc3)nc3ccccc3n12,x,-1,14,10,-1,-12,x,x,x
N#CCC(=O)N/N=C/c1cn(Cc2ccc(Cl)c(Cl)c2)c2ccccc12,x,-5,u,-2,-4,8,x,x,x
Cc1ccc(-c2cc(C(=O)N3CCCC3)no2)cc1,-208,1,u,0,-1,-114,x,x,x
CCOc1ccc2[nH]c(C(=O)N/N=C/c3ccc(OC)cc3)cc2c1,x,x,76*,84*,x,66*,73*,58*,58*
Cc1cc(C)cc(N(CC(=O)Nc2ccc(C)cc2Cl)S(=O)(=O)c2c(C)[nH]c(=O)[nH]c2=O)c1,x,x,-9,3,x,-16,x,x,x
CCCCNCc1cccn1-c1ccccc1,2,2,9,1,-4,0,x,x,x
CCOc1cc2[nH]c(=S)n(C3CCN(Cc4ccccc4)CC3)c(=O)c2cc1OCC,-11,7,26,2,1,-23,x,x,x
CSc1ccc(Cl)c(C(=O)Nc2ccc(Cl)cn2)c1,24,3,31,3,3,-5,x,x,x
CN1Cc2cc(C(=O)c3cc(Cl)cc(CSc4ncccn4)c3O)cnc2NC1=O,96*,75*,79*,73*,71*,75*,85*,59*,66*
CC(=O)c1ccc(NC(=S)NCc2cccnc2)cc1,13,-2,8,2,0,-28,x,x,x
O=C(COc1cccc2cccnc12)Nc1nccs1,-46,1,-85,5,0,-103,x,x,x
COc1ccc(-c2nn(-c3ccccc3)cc2/C=N/NC(N)=S)cc1OC,95*,82*,90*,72*,82*,69*,71*,59*,62*
Cc1ccc(N2C(=O)c3cccc4c(N)ccc(c34)C2=O)c2cccnc12,x,85*,100*,86*,92*,63*,90*,72*,74*
SMILES,APP 5UTR inh,BaF3 tox,aSyn UTR inh,IEC-6 tox-1,Ba/F3 V617F tox,KLF5 inhibitor,KLF5 inh confirm,IEC-6 tox-2,IEC-6 tox confirm
CC(=O)NC(c1ccc(C)cc1)c1cc(Cl)c2cccnc2c1O (configuration not stated),x,x,u,94*,x,64*,83*,69*,69*
CC(=O)N(c1ccccc1C)C1CCCC1,-10,4,-3,1,2,-55,x,x,x
CCOc1ccc(S(=O)(=O)Nc2cc(OC)ccc2OC)cc1,93*,80*,81*,90*,80*,73*,83*,59*,62*
CCCCCCn1c(=O)[nH]c2c(c1=O)CCC2,x,4,-6,-3,-4,-12,x,x,x
Cc1nn(-c2ccccc2)c(C)c1/C=N/NC(=O)c1cc(-c2ccccc2)n[nH]1,95*,78*,82*,77*,71*,63*,84*,65*,58*
COc1ccc(NC(=O)C2Cc3cccc(OC)c3O/C2=N\O)cc1 (configuration not stated),x,x,-4,4,x,9,x,x,x
COc1ccc2nc(NC(=O)CN3CCN(C)CC3)sc2c1,-1,3,-34,-2,-2,-51,x,x,x
COc1ccc(S(=O)(=O)n2c([N+](=O)[O-])cnc2C)c(C)c1C,x,x,-14,1,x,-32,x,x,x
COc1ccc(OC)c(NS(=O)(=O)c2ccc(N3CCCC3=O)cc2)c1,96*,81*,111*,88*,79*,83*,83*,62*,53*
CCNC(=S)NNC(=O)c1ccccn1,10,6,5,-11,3,2,x,x,x
COc1ccc(Cn2c(=O)oc3ccc(C)cc32)cc1,x,x,-2,-6,x,-9,x,x,x
CC(C)N1CCc2c(sc(NC(=O)c3ccc([N+](=O)[O-])o3)c2C(N)=O)C1,x,x,104*,99*,x,72*,55,90*,86*
CC1CCN(C(=O)CSCC(=O)O)CC1,1,3,6,9,0,-7,x,x,x
CCOC(=O)c1c(NC(=O)CN(C)C)sc(C(=O)N(CC)CC)c1C,3,1,14,1,-1,-26,x,x,x
CC1CCN(Cc2c(C(=O)N/N=C/c3ccccc3O)nnn2-c2nonc2N)CC1,x,x,65*,47*,x,70*,85*,16,42*
CCOc1ccc(-c2cc(N3C(=O)Nc4ccccc4N3O)n[nH]2)cc1,25,77*,-7,70*,76*,69*,2,19,2
CCOC(=O)C1CCCN(S(=O)(=O)c2cc3c(cc2Cl)NC(=O)CO3)C1 (configuration not stated),x,x,-21,-4,x,-6,x,x,x
O=C(CC1CC2CCC1C2)Nc1nc(-c2ccccn2)cs1 (configuration not stated),-37,7,-15,29*,4,-34,x,x,6
CC(=O)NC(c1ccc(C(C)C)cc1)c1ccc2cccnc2c1O (configuration not stated),x,x,67*,70*,x,81*,82*,83*,83*
